Assay outcomes as filed in PubChem BioAssay.
A selection: hits, their analogues and other compounds. The true share with any hit is near 2.8%.
HTT ATP protect – qHTS Multiplex Assay to Identify Dual Action Probes in a Cell Model of Huntington: Cytoprotection (ATP). AID 1471, 2008. PC12 HTT-Q103 induced, cytoprotection, ATP luminescence, 40 h. Potency, µM (doses to about 56.4 µM), for the others: cytoprotection (ATP increase), hits mostly activators. actives 0.14% (n = 230,000); note: % of control where 0% means no effect; nearly all actives have a fitted effect of over 45% in size
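Cells were plated at 1500 per well in phenol red-free DMEM with 5% equine and 5% calf serum. Tebufenozide (100 nM final) and compounds were added, then ATPlite reagent, and luminescence was read.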
S2 tox – Viability Counterscreen for Primary qHTS for Inhibitors of ATXN expression; Potency, µM (doses to about 56.7 µM), hits mostly cytotoxic; S2 cells (HEK-293 line with an ATXN2-luciferase reporter) viability, CellTiter-Fluor protease fluorescence, 24 h; actives 0.49% (n = 400,000); note: nearly all actives have a fitted effect of over 40% in size
HepG2 tox – qHTS for Inhibitors of TGF-b: Cytotox Counterscreen; HepG2 CAGA-GFP viability, ATP luminescence, 18 h; AID 588856, 2011; Potency, µM (titrated, usually from 46.1 µM), inactives show at the highest dose activity change, negative = cytotoxicity, actives largely listed as cytotoxic; actives 0.76% (n = 410,000)
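HepG2 CAGA-GFP cells (1000/well, DMEM with 1% FBS) received compound, then TGF-beta at 500 pg/mL final, and were incubated 18 hours at 37 degrees C. Viability was read by CellTiter-Glo luminescence. Media-only wells were set as complete cell-killing and DMSO as no toxicity.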
ATXN2 expr inh – Primary qHTS for Inhibitors of ATXN expression. HEK-293 ATXN2-luciferase reporter, luminescence, 24 h. Potency, µM (series often up to 57 µM), without a hit: at the top dose activity change, negative = inhibition, actives largely listed as inhibitors. actives 0.72% (n = 360,000). AID 1745845, 2022; note: % is set by controls: 0 for no effect and ±100 for the full control effect; nearly all actives have a fitted effect of over 55% in size
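ATXN2-luciferase reporter cells (luciferase flanked by upstream and downstream ATXN2 gene portions) were treated 24 h at 37 °C with compounds at up to 57 uM. SteadyGlo luminescence gave expression; GF-AFC fluorescence gave viability.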
HttQ103 aggreg – qHTS Multiplex Assay to Identify Dual Action Probes in a Cell Model of Huntington: Aggregate Formation (GFP) | PC12 HttQ103-GFP aggregates, Acumen cytometry, 40 h | Potency, µM (titrated, usually from 46.1 µM), inactives show top-dose activity change, negative = inhibition, most hits filed as inhibitors | actives 1.1% (n = 220,000); note: % is set by controls: 0 for no effect and ±100 for the full control effect; nearly all actives have a fitted effect of over 60% in size
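Quantitative HTS on tebufenozide-induced (100 nM) PC12 cells stably expressing polyQ103 Huntingtin exon 1–GFP. Reduction of bright GFP aggregates, detected by laser scanning cytometry after lysis, identified actives across the titration.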
TGFb inhibitor – qHTS for Inhibitors of TGF-b; HepG2 CAGA-GFP TGF-b/SMAD3 reporter, GFP fluorescence, 18 h; TGF-beta stimulated, 500 pg/mL final; Potency, µM (titrated, usually from 46.1 µM), for the others: at the highest dose activity, negative = inhibition, most hits filed as inhibitors; actives 1.2% (n = 410,000); note: % is set by controls: 0 for no effect and ±100 for the full control effect; nearly all actives have a fitted effect of over 65% in size
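Cell-based qHTS in HEPG2 carrying a CAGA-GFP Smad reporter; compounds added before 500 pg/mL final TGF-beta, 18 h incubation at 37 degrees C, GFP fluorescence quantified per cell by imaging cytometry.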
* hit, by the source's call; [ ] = another dose, or the depositor's remark. Calls come from the whole dose curve; as a rule, active = well fitted curve in the direction sought with a large enough effect; inconclusive = small, poorly fitted or top-dose-only effect, or another doubt; inactive = no such curve, though single readings can be large; an effect the other way counts as inactive or inconclusive. Potency is the fitted concentration of half-maximal effect.

What do the screens show for `O=C1C=CC(=C(c2ccc(O)cc2)c2ccc(O)cc2)C=C1`?
HTT ATP protect: -147%; S2 tox: 16µM*; HepG2 tox: 10µM*; ATXN2 expr inh: inconclusive; TGFb inhibitor: inconclusive

What do the screens show for `O=C1c2ccccc2-c2n[nH]c(=O)c3ccc(N4CCCCC4)c1c23`?
HTT ATP protect: -133%; S2 tox: inconclusive; HepG2 tox: -2%; ATXN2 expr inh: -5%[11.3 µM]; HttQ103 aggreg: 20µM*; TGFb inhibitor: -5%

What do the screens show for `COCCCNC(=O)c1ccccc1Oc1ccccc1`?
HTT ATP protect: -1%; S2 tox: inactive; HepG2 tox: 9%; ATXN2 expr inh: -5%; HttQ103 aggreg: -20%; TGFb inhibitor: -3%

Results for O=C(CNC(=O)C1CCCCC1)OCC(=O)c1ccc2c(c1)CCC2 ?
HepG2 tox: -8%; TGFb inhibitor: -3%

How did CS(=O)(=O)c1ccc(C(=O)OCC(=O)N2CCOCC2)cc1[N+](=O)[O-] do in these assays?
S2 tox: inconclusive; HepG2 tox: 8.9µM*; ATXN2 expr inh: inconclusive; TGFb inhibitor: 7.1µM*

Results for COc1c(C)cccc1C(=O)Nc1ccc(N2CCN(C(=O)c3ccccc3C)CC2)cc1 ?
S2 tox: inconclusive; HepG2 tox: -10%; ATXN2 expr inh: 20µM*; TGFb inhibitor: inconclusive

Results for Cc1[nH]n(-c2cccc3ccccc23)c(=O)c1/C=N/NC(=O)c1cccc([N+](=O)[O-])c1 ?
HTT ATP protect: 7%[10 µM]; S2 tox: inconclusive; HepG2 tox: 0%; ATXN2 expr inh: 20µM*; HttQ103 aggreg: 10µM*; TGFb inhibitor: 6%

Results for COc1cccc(Cn2c(=O)c(-c3ccc(Cl)cc3)nc3cnc(OC)nc32)c1 ?
HTT ATP protect: -18%

Results for COc1cc(CNCCCN2CCOCC2)cc(Br)c1OCc1ccc(Cl)cc1 ?
HTT ATP protect: -29%; HepG2 tox: -117%; ATXN2 expr inh: 21µM*; HttQ103 aggreg: 5%; TGFb inhibitor: inconclusive

How did C#CC(=O)N(c1ccc(OC)c(OC)c1)C(C(=O)NC1CCCC1)c1cccs1 (stereo unspecified) do in these assays?
HTT ATP protect: 1%[10 µM]; HepG2 tox: 13µM*; ATXN2 expr inh: inconclusive; HttQ103 aggreg: inconclusive; TGFb inhibitor: inconclusive

Results for CN(C)CCCN(C(=O)COc1ccccc1)c1nc2ccc(F)cc2s1 ?
HTT ATP protect: -36%; S2 tox: inactive; HepG2 tox: -2%; HttQ103 aggreg: inconclusive; TGFb inhibitor: 18%

What do the screens show for `COc1ccc(N2CCN(C(=O)c3cccnc3SCc3cccc(Br)c3)CC2)cc1`?
HTT ATP protect: -17%; S2 tox: inactive; HepG2 tox: 12%; ATXN2 expr inh: -22%; HttQ103 aggreg: 22µM*; TGFb inhibitor: inconclusive

How did CCOc1cc(/C=C2\SC(=N)N(c3nccs3)C2=O)ccc1OCCN1CCOCC1 do in these assays?
S2 tox: inconclusive; HepG2 tox: -24%; ATXN2 expr inh: 22µM*; HttQ103 aggreg: inconclusive; TGFb inhibitor: 0%

Results for COCCNc1nc2c(c(=O)n(C)c(=O)n2C)n1Cc1cccc(C)c1 ?
HTT ATP protect: -12%[10 µM]; S2 tox: inconclusive; HepG2 tox: -10%; ATXN2 expr inh: -9%; HttQ103 aggreg: 16µM*; TGFb inhibitor: 0%

What do the screens show for `COc1ccc(/C=C/c2nnc(NC(=O)COc3ccc(Cl)cc3)s2)cc1`?
HepG2 tox: 0%; TGFb inhibitor: 3%

Results for O=C(Cn1nc2ccccc2n1)N/N=C/c1cc([N+](=O)[O-])ccc1O ?
S2 tox: inconclusive; HepG2 tox: -36%; ATXN2 expr inh: 20µM*; HttQ103 aggreg: inconclusive; TGFb inhibitor: 0%
